The source made the active and inactive calls. Unless noted, the rule behind the calls is not given here.

Assay [1] in a line: compounds binding Alexa647 anti-His antibody – biochemical, small-molecule microarray, 635 nm fluorescence, artefact control for SMM control protein annotation, primary screen (AID 1128).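 Note: score merges feature fluorescence with signal-to-noise for each printed compound spot.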 As to conditions: higher = more signal.
For assay [2], the system named is Human papillomavirus type 1a E7 protein (residues 1-88). The experiment in a line: HPV1a E7 small-molecule binders, primary screen, biochemical, small-molecule microarray, residues 1-88, 635 nm (AID 1129). As to conditions: small-molecule microarray binding, fluorescence 635 nm; higher = more signal.
For assay [3], the target named is Focal adhesion kinase 1 (Homo sapiens) (UniProt Q05397). The experiment in a line: PTK2 protein binding on printed compound slides – biochemical, small-molecule microarray, 635/667 nm fluorescence, BSA, DTT, primary screen (AID 1130).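 Note: composite of spot emission at 667 nm and signal to noise over triplicate slides.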 To be noted: 635 nm fluorescence, higher = more signal.
Sequence of Focal adhesion kinase 1 (Homo sapiens) (Q05397 whole entry, looked up): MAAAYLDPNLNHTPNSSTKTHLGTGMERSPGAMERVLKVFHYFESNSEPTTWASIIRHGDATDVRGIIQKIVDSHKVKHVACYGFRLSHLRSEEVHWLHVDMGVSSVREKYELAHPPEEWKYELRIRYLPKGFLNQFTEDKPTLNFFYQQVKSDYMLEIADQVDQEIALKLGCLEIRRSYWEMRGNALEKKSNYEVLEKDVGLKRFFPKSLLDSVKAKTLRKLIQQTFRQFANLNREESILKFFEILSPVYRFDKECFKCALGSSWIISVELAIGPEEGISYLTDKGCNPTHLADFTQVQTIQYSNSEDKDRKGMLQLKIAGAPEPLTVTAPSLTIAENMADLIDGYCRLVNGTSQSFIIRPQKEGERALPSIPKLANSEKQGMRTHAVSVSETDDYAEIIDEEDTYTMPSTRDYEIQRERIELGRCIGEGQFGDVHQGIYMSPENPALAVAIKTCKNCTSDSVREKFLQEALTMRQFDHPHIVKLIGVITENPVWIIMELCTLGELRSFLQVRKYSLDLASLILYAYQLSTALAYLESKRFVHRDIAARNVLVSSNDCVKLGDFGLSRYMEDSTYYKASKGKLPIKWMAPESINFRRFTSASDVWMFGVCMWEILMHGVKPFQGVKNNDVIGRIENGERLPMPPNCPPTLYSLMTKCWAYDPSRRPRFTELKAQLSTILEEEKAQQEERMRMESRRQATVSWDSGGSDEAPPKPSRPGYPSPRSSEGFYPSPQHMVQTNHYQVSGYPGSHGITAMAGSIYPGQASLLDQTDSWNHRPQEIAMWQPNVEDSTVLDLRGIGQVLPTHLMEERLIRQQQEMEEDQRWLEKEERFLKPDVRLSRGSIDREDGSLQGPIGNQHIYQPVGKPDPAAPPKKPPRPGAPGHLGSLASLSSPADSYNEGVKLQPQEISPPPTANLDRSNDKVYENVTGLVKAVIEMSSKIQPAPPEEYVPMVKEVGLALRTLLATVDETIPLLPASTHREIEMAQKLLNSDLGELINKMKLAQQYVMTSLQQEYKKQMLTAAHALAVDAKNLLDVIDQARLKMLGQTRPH
For assay [4], the system named is Fibrinogen (Alexa647-labelled). Briefly: Alexa647-fibrinogen binding to printed small molecules – biochemical, small-molecule microarray, 635/667 nm fluorescence, artefact control for SMM control-protein annotation, profiling panel (AID 1131).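 Note: z-score merges 667 nm fluorescence with per-spot signal-to-noise over triplicate slides.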 As to conditions: fibrinogen-A647 binding fluorescence, higher = more signal.
Assay [5] addresses Follistatin (Homo sapiens) (UniProt P19883). The experiment in a line: FST protein binding to printed compounds – biochemical, small-molecule microarray, 635/667 nm fluorescence, primary screen (AID 1132). To be noted: 635 nm fluorescence, higher = more signal.
For assay [6], the target named is Fibroblast growth factor 2 (Homo sapiens) (UniProt P09038). Briefly: basic fibroblast growth factor binding to printed compounds – biochemical, small-molecule microarray, 635/667 nm fluorescence, primary screen (AID 1133). As to conditions: FGF2, fluorescence 635/667, higher = more signal.
Sequence of Fibroblast growth factor 2 (Homo sapiens) (P09038 whole entry, looked up): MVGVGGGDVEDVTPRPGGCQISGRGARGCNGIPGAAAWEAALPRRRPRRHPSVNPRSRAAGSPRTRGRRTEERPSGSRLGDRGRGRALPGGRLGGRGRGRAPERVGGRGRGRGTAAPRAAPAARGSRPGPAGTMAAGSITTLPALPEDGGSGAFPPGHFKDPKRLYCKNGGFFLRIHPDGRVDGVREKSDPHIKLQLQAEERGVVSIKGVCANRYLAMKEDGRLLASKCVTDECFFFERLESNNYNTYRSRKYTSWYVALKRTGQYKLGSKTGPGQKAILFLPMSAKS
A short description of assay [7]: JC-1 mitochondrial potential readout, lung cancer cells – cell-based, A549, JC-1 fluorescence, basal, 24 h, 100 nL, profiling panel (AID 1138).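 Note: A549 lung adenocarcinoma cells under basal conditions with no added stimulus; test concentration not given here.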 As to conditions: higher = more signal.
The subject of the next assay is Lefty1. Briefly: Lefty1 protein binding to printed compounds – biochemical, small-molecule microarray, 635/667 nm fluorescence, primary screen (AID 1139). To be noted: fluorescence 635/667, higher = more signal.
Assay [8] deals with wheat germ agglutinin (Triticum aestivum), Alexa647-labelled. Briefly: Alexa647-WGA lectin binding to printed small molecules – biochemical, small-molecule microarray, 635/667 nm fluorescence, artefact control for SMM control-protein annotation, profiling panel (AID 1140).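 Note: score merges 667 nm feature emission with signal to noise over triplicate slides.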 As to conditions: WGA-A647 binding, 635 nm fluorescence, higher = more signal.
For assay [9], the target named is Luciferin 4-monooxygenase (Photinus pyralis) (UniProt P08659). The experiment in a line: inhibition of purified Photinus pyralis luciferase – biochemical, luminescence, purified enzyme, 2006 set, primary screen (AID 1141).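 Note: cell-free assay with purified firefly luciferase at 100 ng per well in PBS; test concentration not given here.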 To be noted: purified firefly luciferase, SteadyGlo luminescence, 30 min; higher = more signal, called active from +8 up or from −8 down.
Sequence of Luciferin 4-monooxygenase (Photinus pyralis) (P08659 whole entry, looked up): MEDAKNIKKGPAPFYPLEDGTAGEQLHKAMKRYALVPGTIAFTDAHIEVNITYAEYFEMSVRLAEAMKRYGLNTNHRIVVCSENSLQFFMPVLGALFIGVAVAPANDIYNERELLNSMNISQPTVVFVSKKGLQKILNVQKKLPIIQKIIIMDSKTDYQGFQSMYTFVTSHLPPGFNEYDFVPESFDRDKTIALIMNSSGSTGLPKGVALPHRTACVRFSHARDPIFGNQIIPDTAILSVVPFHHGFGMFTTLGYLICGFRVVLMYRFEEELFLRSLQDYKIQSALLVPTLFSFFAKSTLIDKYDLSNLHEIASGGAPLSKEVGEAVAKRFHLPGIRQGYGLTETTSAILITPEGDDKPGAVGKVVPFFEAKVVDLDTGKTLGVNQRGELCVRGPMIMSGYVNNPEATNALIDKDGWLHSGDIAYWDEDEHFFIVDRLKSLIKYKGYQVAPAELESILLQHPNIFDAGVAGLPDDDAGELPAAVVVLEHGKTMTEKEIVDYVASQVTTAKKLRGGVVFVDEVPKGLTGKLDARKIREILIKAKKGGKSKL
Assay [10] deals with Wnt5a (protein binding on small-molecule microarray). The experiment in a line: small molecules binding Wnt5a protein – biophysical, small-molecule microarray, 635/667 nm fluorescence, primary screen (AID 1142).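 Note: fluorescence read at 667 nm with signal to noise per printed feature.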 To be noted: 635 nm fluorescence, higher = more signal.
A short description of assay [11]: ATP-based viability of Huh7 replicon cells – cell-based, CellTiter-Glo luminescence, basal, 48 h, cytotoxicity control for HCV replication inhibitor project, primary screen (AID 1143).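 Note: Huh7 hepatoma cells carrying a hepatitis C replication reporter with no stimulus; test concentration not given here.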 To be noted: higher = more signal, called active from +8 up or from −8 down. In general terms: In antiviral work, replicon cells carry a viral genome segment that copies itself.
The nature of assay [12]: Pseudomonas biofilm growth suppression – PAO1 strain, BacTiter-Glo luminescence, LB-PBS, primary screen (AID 1144). As to conditions: P. aeruginosa PAO1 biofilm, 12 h, higher = more signal.
Assay [13] is described as follows: basal CRE-LacZ reporter activity in PC12 – cell-based, unstimulated, primary screen (AID 1145). As to conditions: no forskolin, luminescence, 4.5 h, higher = more signal, called active from +8 up or from −8 down.
Assay [14] can be described thus: forskolin-driven CRE-LacZ activity in PC12 – cell-based, CRE-LacZ reporter, forskolin-stimulated, primary screen (AID 1146).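 Note: PC12 cells with 6xCRE LacZ reporter stimulated by forskolin 10 µM; beta-galactosidase reporter signal reflecting CREB driven transcription.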 To be noted: luminescence, 4.5 h, higher = more signal, called active from +8 up or from −8 down.
The target of assay [15] is Streptavidin (Streptomyces avidinii) (UniProt P22629). The experiment in a line: compounds binding control protein streptavidin – biophysical, small-molecule microarray, 635/667 nm fluorescence, artefact control for SMM compound annotation, primary screen (AID 1147).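 Note: signal reflects streptavidin binding to arrayed compounds as a control protein.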 To be noted: higher = more signal.
Sequence of Streptavidin (Streptomyces avidinii) (P22629 whole entry, looked up): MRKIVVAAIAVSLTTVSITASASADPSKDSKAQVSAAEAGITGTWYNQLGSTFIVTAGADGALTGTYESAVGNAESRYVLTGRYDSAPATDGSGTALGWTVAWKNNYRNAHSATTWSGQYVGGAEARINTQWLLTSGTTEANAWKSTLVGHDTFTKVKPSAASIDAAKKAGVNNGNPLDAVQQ
Assay [16] can be described thus: probe aInhba binding on compound microarray – biochemical, small-molecule microarray, 635/667 nm fluorescence, primary screen (AID 1148).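 Note: score merges 667nm spot fluorescence with signal-to-noise for antibody binding to printed compounds.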 To be noted: higher = more signal.
Assay [17] has as its target Torsin-1A (Homo sapiens) (UniProt O14656). Briefly: TOR1A wild-type binding on microarray – cell lysate, small-molecule microarray, lysate, 635/667 nm, primary screen (AID 1149). To be noted: COS7 hTOR1A-WT lysate, 635 nm fluorescence, higher = more signal.
The target is the same in assay [18]. The experiment in a line: torsin A mutant lysate binding on microarrays – cell lysate, small-molecule microarray, COS7 lysate, 635/667 nm fluorescence, primary screen (AID 1150).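 Note: score pools 667 nm emission and signal to noise measuring lysate protein binding.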 As to conditions: COS7 hTOR1A mutant lysate, 635 nm fluorescence, higher = more signal.
The subject of assay [19] is Sonic hedgehog protein (Shh). The experiment in a line: Sonic hedgehog microarray binding compounds – biochemical, small-molecule microarray, 635/667 nm fluorescence, primary screen (AID 1151).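 Note: Shh protein binding to compounds spotted on small-molecule microarray slides; score combines spot fluorescence intensity with signal-to-noise across triplicate slides.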 To be noted: 635 nm fluorescence, higher = more signal.

Sequence of Torsin-1A (Homo sapiens) (O14656 whole entry, looked up): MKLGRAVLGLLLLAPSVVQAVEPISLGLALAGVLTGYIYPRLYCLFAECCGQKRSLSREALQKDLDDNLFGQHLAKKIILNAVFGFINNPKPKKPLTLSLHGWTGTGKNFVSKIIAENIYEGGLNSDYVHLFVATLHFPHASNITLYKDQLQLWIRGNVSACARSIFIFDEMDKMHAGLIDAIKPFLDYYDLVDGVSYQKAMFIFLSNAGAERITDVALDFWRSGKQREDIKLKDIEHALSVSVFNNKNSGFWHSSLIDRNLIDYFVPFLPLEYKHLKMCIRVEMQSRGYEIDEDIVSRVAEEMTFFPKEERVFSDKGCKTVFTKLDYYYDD
Sequence of Follistatin (Homo sapiens) (P19883 whole entry, looked up): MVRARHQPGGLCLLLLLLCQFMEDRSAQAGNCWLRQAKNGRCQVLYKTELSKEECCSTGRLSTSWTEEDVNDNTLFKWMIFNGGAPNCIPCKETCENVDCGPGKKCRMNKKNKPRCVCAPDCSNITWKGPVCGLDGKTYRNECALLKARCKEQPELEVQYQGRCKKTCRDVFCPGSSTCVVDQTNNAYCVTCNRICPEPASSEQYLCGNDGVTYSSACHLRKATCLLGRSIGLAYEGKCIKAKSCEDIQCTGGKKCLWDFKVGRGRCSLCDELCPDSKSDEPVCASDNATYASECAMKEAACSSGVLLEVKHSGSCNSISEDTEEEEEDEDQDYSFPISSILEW

For the compound `C=C[C@@H](COC(C)=O)N(C(=O)OC(C)(C)C)S(=O)(=O)c1ccc(Br)cc1`, the composite z-score in assay [1] came out at 1.5; in assay [2] it was 0.966; in assay [3] it was 0.233; in assay [4], 0.741; in assay [5], 1.53; in assay [6], 1.89. The composite z-score was 1.65 with Lefty1; 1.1 in assay [8]; 0.423 in [10]; 0.802 in [15]; -0.231 in assay [16]; 0.814 with Torsin-1A (Homo sapiens) [17]. For the same compound, the values for the composite z-score (with Torsin-1A (Homo sapiens) [18]; in assay [19]) were 0.559 and 2.16, respectively. In addition, the z-score is 0.307 in [7]; -0.149 (inactive) in assay [9]; -0.284 (inactive) in [11]; 1.01 (inactive) in assay [12]; 0.391 (inactive) in [13]; -0.739 (inactive) in [14].

For the compound `[N-]=[N+]=NCc1ccccc1C[C@@]1(C(=O)N2CCCCC2)N=C(c2ccc(OCCCO)cc2)O[C@@H]1c1ccccc1`, the composite z-score worked out at 0.686 in [1]; 1.12 in assay [2]; 0.214 in assay [3]; 0.519 in [4]; 0.24 in assay [5]; 0.201 in [6]. In addition, the composite z-score was -0.693 in the assay with Lefty1; 0.636 in assay [8]; 0.462 in [10]; 0.325 in assay [15]; 0.159 in assay [16]; -0.0373 with Torsin-1A (Homo sapiens) [17]. The composite z-score with Torsin-1A (Homo sapiens) [18] is 0.601; in [19], -0.762. In addition, the z-score in assay [7] was 0.144; in assay [9] it was -0.362 (inactive); in [11], -4.99 (inactive); in [12], 0.914 (inactive); in assay [13], -0.552 (inactive); in assay [14] it was 0.886 (inactive).

Turning to `O=C1O[C@@H](c2ccccc2)[C@@H](c2ccccc2)N2[C@@H](c3ccc(OCCO)cc3)[C@]3(C(=O)Nc4ccccc43)[C@@H](C(=O)O)[C@H]12`, the composite z-score was 2.37 in assay [1]; 0.177 in assay [2]; -0.0546 in [3]; 0.679 in assay [4]; 0.197 in assay [5]; -0.406 in [6]. For the same compound, the composite z-score in the assay with Lefty1 was determined as 0.044; in [8], 0.125; in assay [10], 0.615; in assay [15], 0.0928; in assay [16] it was 0.697; with Torsin-1A (Homo sapiens) [17], 0.043. Further, the figures for the composite z-score (with Torsin-1A (Homo sapiens) [18]; in [19]) were 1.65 and 0.301, respectively. The z-score in assay [7] is -0.75; in assay [9], -1.43 (inactive); in assay [11], -4.21 (inactive); in assay [12], -0.148 (inactive); in [13] it was -0.258 (inactive); in [14], 0.273 (inactive).

As for `CN(C)C(=O)[C@]1(CCS(=O)(=O)c2ccccc2)N=C(c2ccc(OCCCO)cc2)O[C@@H]1c1ccccc1N=[N+]=[N-]`, the composite z-score in [1] turned out to be 1.21; in assay [2], 1.27; in [3] it was 1.46; in assay [4], 1.02; in assay [5], 1.44; in assay [6], 0.943. The composite z-score in the assay with Lefty1 was 0.762; in [8], 0.941; in assay [10] it was 0.758; in assay [15] it was 2.06; in assay [16] it was 0.246; with Torsin-1A (Homo sapiens) [17] it was 1.42. Further, the composite z-score with Torsin-1A (Homo sapiens) [18] came to 1.78; in [19], 0.605. The z-score in assay [7] is 1.08; in assay [9], -12.3 (active); in assay [11], -2.79 (inactive); in assay [12], 0.0474 (inactive); in assay [13], 1.92 (inactive); in [14] it was -0.977 (inactive).

Regarding `[N-]=[N+]=Nc1ccccc1[C@@H]1OC(c2ccc(OCCCO)cc2)=N[C@]1(Cc1ccccc1)C(=O)NCC(O)CO` (stereo not given in full), the composite z-score amounted to 2.23 in assay [1]; 0.95 in assay [2]; 0.587 in assay [3]; 0.966 in assay [4]; 1.4 in [5]; 1.06 in assay [6]. The composite z-score is -0.823 with Lefty1; 1.2 in assay [8]; 0.951 in [10]; 1.34 in assay [15]; 0.572 in [16]; 0.436 with Torsin-1A (Homo sapiens) [17]. For the same compound, the composite z-score was 1.47 with Torsin-1A (Homo sapiens) [18] and -0.231 in assay [19]. In addition, the z-score is 1.63 in [7]; -4.93 (inactive) in [9]; -3 (inactive) in assay [11]; 0.255 (inactive) in assay [12]; 0.834 (inactive) in assay [13]; -1.8 (inactive) in [14].

(Values after PubChem BioAssay.)
